Assay outcomes deposited in PubChem by National Center for Advancing Translational Sciences (NCATS).
Marburg entry inh: Marburg virus entry inhibition | Marburg virus pseudotyped entry inhibition, cell reporter | Potency, µM (top dose mostly 37.8 µM), inactives show at the highest dose activity change, negative = inhibition, hits mostly inhibitors | 300,000 compounds, 1.8% hits | AID 540276; calls by dose curve; tested in HEK293 cells; also: potency is read from the fitted curve at half-maximal effect
HCMV inh: blocks human cytomegalovirus replication. HFF cells, HCMV-luciferase reporter, 72 h; stronger effect = lower value. activity change, negative = inhibition, % at 57.5 µM. 410,000 compounds, 4.5% hits; in the data active = activity change below about -60%; inconclusive = no clear call, values can overlap the other calls; inactive = above about -39%
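Two compound doses tested in HFFs infected with HCMV-luciferase, MOI 1 PFU/cell, 72 h at 37C. Lysate luminescence read with OneGlo; data normalized against buffer-only and 10uM Salinomycin inhibitor controls.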
LASV entry inh: inhibitors of Lassa virus binding or cell entry. 300,000 compounds, 1.2% hits. Potency, µM (doses to about 37.9 µM), for the others: at the highest dose activity change, negative = inhibition, actives largely listed as inhibitors. Lassa virus pseudotype entry inhibition, cell reporter. AID 540256; calls by dose curve; tested in HEK293 cells; also: potency is read from the fitted curve at half-maximal effect; nearly all actives have a fitted effect of over 50% in size
FMDV antiviral: antivirals against foot and mouth disease virus. FMDV antiviral cell-based qHTS. Potency, µM (doses to about 57.9 µM), inactives show top-dose activity change, negative = inhibition, usual class: inhibitors. 410,000 compounds, 1.2% hits. AID 1159524; calls by dose curve; tested in HEK293T cells; also: read-out not given here; potency is read from the fitted curve at half-maximal effect; nearly all actives have a fitted effect of over 45% in size
Active calls of the source: *; u = inconclusive; x = no result given; ! = not active in a repeat; [ ] = dose if it differs, or a comment. An excerpt weighted towards active compounds, which were near 6.2% of everything screened. % is scaled to controls: 0 for no effect and ±100 for the full control effect.

SMILES	Marburg entry inh	HCMV inh	LASV entry inh	FMDV antiviral
N#Cc1cc(NC(=O)c2ccc(Cl)cc2)ccc1Sc1ccccc1	x	-83*	x	-11%
[O-][n+]1c2c(c3c4non(O)c4ccc31)CCCC2	3%	-97*	-4%	x
COC(=O)[C@@H]1CC[C@H](C)[C@@H](c2ccc(C)cc2)N1C(=O)c1ccc(C=NO[C@@H](C)c2cn([C@H](CO)Cc3ccccc3)nn2)cc1	5%[14.2 µM]	x	-7%[14.3 µM]	x
COc1cccc(N2CCN(c3c4c(nc5nncn35)CCC4)CC2)c1	u	-95*	-21%[46.1 µM]	u
O=C(Nc1nc(-c2cc3ccccc3o2)cs1)c1ccc(S(=O)(=O)N2CCCC2)cc1	u	-84*	u	u
CCCCCCCc1cc2ccc(F)cc2c2c(C(=O)OC)c(C(=O)OC)c(C(=O)OC)n12	-19%[14.2 µM]	x	x	x
Cc1cc(N2CCC(C)CC2)nc(NCc2ccccc2)n1	u	-85*	18µM*	0%
COc1ccc(C(=O)NC2CCCc3c2cnn3-c2cccc(C)c2C)o1 (stereo not given)	x	-93*	x	-8%
Nc1nc(-c2ccc([N+](=O)[O-])cc2)cs1	u	-79*	7%	30%
C(=N\N1CCN(C2c3ccccc3-c3ccccc32)CC1)/c1ccncc1	-24%	-8	-19%	0%
CCOC(=O)c1cccc(NC(=O)COc2nsnc2N2CCOCC2)c1	u	-1	x	25µM*
CCC(CC)C(=O)NC1CC(=O)N(c2ccc3c(c2)OCCO3)C1 (stereo not given)	x	14	6%[46.1 µM]	-19%
Fc1ccc(-c2ncn(C3CCNCC3)c2-c2ccnc(Oc3ccc(F)c(F)c3)n2)cc1	x	x	22µM*	x
COc1ccc(N2C3=[N+](CCCC3)CC2(C)O)cc1 (stereo not given)	4%	-78*	3%	-23%
Cc1nc2c(C(=O)NC(C)c3ccccc3)cnn2c(C)c1Cc1ccccc1 (stereo not given)	x	-86*	u	u
COc1ccc(NC(=O)CSc2ccc(-c3ccco3)nn2)cc1OC	-15%	-4	-5%	u
COc1ccc(-c2nnc(NC(=O)c3ccc(S(=O)(=O)N4COCC4(C)C)cc3)o2)cc1	u	-62*	u	-23%
CCCCCc1c2c(cc(O)c1C(=O)O)OC(=O)c1c(cc(OC)cc1C(=O)CCCC)O2	x	x	x	32µM*!
CCOC(=O)C1CCC(CN(Cc2ccc(Cl)cc2)S(=O)(=O)c2ccc(F)c(C(=O)Nc3cccc(F)c3)c2)CC1 (stereo not given)	x	16	-5%[46.1 µM]	0%
CC(C)CC1c2[nH]c3ccccc3c2CCN1C(=O)c1cnccn1 (stereo not given)	2.8µM*	2	u	29%
CC(=O)Nc1ccc(-c2ccnc3c2CC(C)(C(=O)NCc2ccc(F)c(F)c2)O3)cc1 (stereo not given)	x	-17	x	-14%
O=C(Nc1ccccc1)Nc1cccc(C(F)(F)F)c1	-6%[46.1 µM]	-34	-15%	5%
N#Cc1cnn(-c2nc(SCc3ccccc3)nc3sc4c(c23)CCCC4)c1N	-29%	-101*	-25%	-21%
COC(=O)c1cc2ccccc2c(-c2c(OC)c(C(=O)OC)cc3ccccc23)c1OC	6.5µM*	u	u	-24%
CSc1ccc(CN(C)CC(=O)NCc2ccccc2)cc1	-1%[46.1 µM]	-63*	u	-21%
SMILES	Marburg entry inh	HCMV inh	LASV entry inh	FMDV antiviral
Cc1ccc(-c2nc(N=Nc3ccc(O)cc3)n[nH]2)cc1	-6%	-100*	u	35%
Cc1cc(C(=O)CSc2nncs2)c(C)n1Cc1ccco1	6.3µM*	22	4.5µM*	-22%
O=C(c1ccc(CSc2nc3ccncc3n2Cc2cccc(F)c2)cc1)N1CCCCC1	-2%[46.1 µM]	-31	-3%[46.1 µM]	-9%
CCOC(=O)N1CCC(NC(=O)c2cnn(-c3cccc(C)c3)c2-n2cccc2)CC1	x	0	-19%[46.1 µM]	u
CC(=O)OC[C@H]1O[C@@H](n2ncc(=O)[nH]c2=O)[C@H](OC(C)=O)[C@@H]1OC(C)=O	u	x	0.73µM*	-16%
O=C(c1cccc(S(=O)(=O)N2CCCC2)c1)N1CCN(c2ccccc2)CC1	u	-16	47%[14.3 µM]	-6%
Cc1cc(-c2ccc(N3CCOCC3)cc2)nc2ccccc12	u	64	-24%	15%
CC(=O)c1cccc(NC(=O)COC(=O)c2ccc(S(C)(=O)=O)c([N+](=O)[O-])c2)c1	x	-24	x	u
Cc1ccc(N(Cc2ccccc2)C(=O)CSC(C)C(=O)Nc2cc(C)on2)cc1 (stereo not given)	x	-64*	x	29%
CN1CCc2cc(O)c(O)cc2C(c2ccccc2)C1 (stereo not given)	13µM*!	-25	u	-16%
O=C(Nc1ccc(C(=O)OC[C@@H]2CCCN3CCCC[C@H]23)cc1)c1cccc(Br)c1	9.2µM*	-5	-6%	-4%
Cc1cccc(Nc2nn3c(=O)c4cc5c(cc4nc3s2)OCO5)c1	x	-1	8%[46.1 µM]	35%
CCCCn1nc(C(=O)N(C)C2CCCCC2)c2ccccc2c1=O	x	-106*	x	-15%
CN(C)c1ccc(NC(=O)CN2CCC(O)(c3ccccc3)CC2)cc1	-5%[46.1 µM]	-37	-21%	18%
c1ccc(N2CCCCC2)c(Nc2nc3ccccc3n3cnnc23)c1	u	u	u	-27%
O=[N+]([O-])c1oc2ccc3ccccc3c2c1CCO	u	-102*	-22%[46.1 µM]	-11%
Cc1cc(Br)cn2c(CC(C)(C)C)c(-c3cccc(Cl)c3)nc12	x	7	x	-23%
Cc1ccc(N/C(SCc2ccccc2C)=C(/C#N)C(=O)NCc2ccco2)cc1C	u	-18	u	-27%
CCOc1ccc(S(=O)(=O)N2CCN(S(=O)(=O)c3ccc(C(C)=O)cc3)CC2)cc1	17%[46.1 µM]	6	20%	-15%
COc1ccc([N+](=O)[O-])c(S(=O)(=O)c2ccccc2)n1	u	-97*	7.1µM*	32µM*
O=C1N=C(N2CCc3ccccc3C2)S/C1=C\c1cccc(O)c1	24%	8	21µM*	6%
CCNC(=O)c1c(NC(=O)c2nc(S(=O)(=O)CC)ncc2Cl)sc2c1CCCC2	2%[46.1 µM]	-101*	7.9µM*	u
O=[N+]([O-])c1cccc(CN2CCN(Cc3ccc(Br)cc3)CC2)c1	x	-74*	x	u
Cc1cccc(N2CCN(C(=O)c3cc4c(=O)n(C)c5ccccc5c4n3C)CC2)c1C	x	u	x	32µM*
CC(C)[C@@H]1CC[C@@H](C)C[C@H]1OC(=O)C[n+]1cc(-c2ccc(Cl)cc2)n2c1CCCCC2	u	-97*	u	u
SMILES	Marburg entry inh	HCMV inh	LASV entry inh	FMDV antiviral
Cc1ccc(/C(N)=N/OC(=O)C23CC4CC(CC(C4)C2)C3)cc1	3%	5	-17%	17%
Cc1nc2ccc(NC(=O)c3cccc(S(=O)(=O)N4CC(C)OC(C)C4)c3)cc2s1 (stereo not given)	-28%[46.1 µM]	0	u	20µM*
Cc1ccccc1S(=O)(=O)N[C@H]1CC[C@@]23CCCN2C(=O)CCC[C@H]3[C@H]1Cc1ccccc1	x	-11	x	x
COc1ccc(NC(=O)C(C2CC2)n2c(=O)c(-c3cc4ccccc4[nH]3)nc3ccccc32)cc1 (stereo not given)	x	-97*	x	-19%
COc1cccc(C(c2sc3nc(-c4ccco4)nn3c2O)N2CCN(c3ccccc3F)CC2)c1 (stereo not given)	x	56	6%[46.1 µM]	10%
Cc1cc(/C=N\NC(=O)COc2cccc3cccnc23)c(C)n1-c1ccc(Br)cc1	-44%	u	-12%	-19%
NC(=O)c1ccccc1-c1nc(-n2ccnc2)c2ccccc2n1	x	x	x	0%
